Screening results deposited in PubChem by National Center for Advancing Translational Sciences (NCATS).
HEK293 cAMP cs = qHTS Assay for Agonists of the Thyroid Stimulating Hormone Receptor: Activators of Intracellular cAMP Concentrations in Parental HEK 293. parental HEK293 CNG cAMP sensor, membrane potential fluorescence. Potency, µM (titrated, usually from 57.1 µM), hits mostly activators. actives 2.5% (n = 73,000). AID 938, 2007; active means well fitted activation curve with a large enough effect; inconclusive means small, poorly fitted or top-dose-only effect; inactive means no such curve, though single readings can be large or run the other way; further: nearly all actives have a fitted effect of over 55% in size
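Parental HEK 293 cells stably expressing a cAMP-gated CNG channel were loaded with membrane potential dye containing 100 uM RO 20-1724 for 60 min. Compound added for 30 min; depolarization read as fluorescence intensity at 590 nm.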
TSHR ag = qHTS Assay for Agonists of the Thyroid Stimulating Hormone Receptor; Thyrotropin receptor (Homo sapiens), P16473; HEK293-CNG-TSHR cells (CNG channel as cAMP sensor), membrane potential dye, cAMP; Potency, µM (top dose mostly 57.1 µM), usual class: activators; actives 0.48% (n = 73,000); AID 926, 2007; active means well fitted activation curve with a large enough effect in the main read-out, with a control signal flat, not every such curve was filed as active; inconclusive means small, poorly fitted or top-dose-only effect, or a change in a side signal; inactive means no such curve, though single readings can be large or run the other way; reference of the percent scale not stated here;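 further: the control signal comes from parental cells without the receptor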
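HEK 293 cells stably expressing TSHR and a modified CNG channel, with CNG-only parental cells as counterscreen, were preloaded 60 min at room temperature with membrane potential dye containing 100 uM RO 20-1724. Compound exposure was 30 min, and depolarization was read as fluorescence at 590 nm.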
Each line names hits and unclear results; the compound was inactive in the other large screens. Shown are actives, neighbours in structure and some others; about 2.9% of the full set was active somewhere.

NCCC[C@@H](CC(=O)N[C@@H]1CCCC[C@H]1C(=O)N[C@H](CC(=O)N[C@@H](CCC(=O)O)CC(=O)O)Cc1ccccc1)NC(=O)C[C@H](CO)NC(=O)[C@@H]1CNCC[C@H]1N	none (no result: TSHR ag)
COc1ccc(C)cc1NC(=O)CSc1nnc(-c2ccccn2)n1Cc1ccco1	HEK293 cAMP cs 10µM, TSHR ag inconclusive
CC[C@@H](Nc1ncnc2nc[nH]c12)C(=O)O	none
Cc1ccccc1Cn1cc(S(=O)(=O)CC(=O)N2CCCCC2)c2ccccc21	HEK293 cAMP cs 32µM, TSHR ag inconclusive
CCCCCCCCCCCCCCCCCC(=O)NC[C@@H](COP(=O)([O-])OCC[N+](C)(C)C)OCC	none
Cc1c(Cl)cc(C(C)(C)C)c(O)c1Cc1c(C)c(Cl)cc(C(C)(C)C)c1O	none
O=C(O)c1ccccc1C(=O)N1CCN(c2cccc(Cl)c2)CC1	none
O=C(Nc1cccc(C(F)(F)F)c1)N1CCC(c2nc(-c3ccc(F)cc3)no2)CC1	none
Clc1ccc(CSC2=NCCN2)cc1Cl	none
CC(C)(C)[C@@]1(O)CCN2C[C@@H]3c4ccccc4CCc4cccc(c43)[C@@H]2C1	TSHR ag inconclusive
COc1ccccc1CNc1ccnc(-c2ccc(N(C)C)cc2)n1	none
O=C1OC(=O)[C@@H]2[C@@H]1[C@@H]1CC[C@H]2O1	none
CC(=O)Nc1cccc(Cn2cccn2)c1	HEK293 cAMP cs 20µM, TSHR ag inconclusive
COC(=O)[C@@]1(Cc2ccc(OC)cc2)[C@H]2c3cc(C(=O)N(C)C)n(CCc4ccccn4)c3C[C@H]2CN1C(=O)c1ccccc1	none
CCNc1ncc2nc(-c3ccc(OC)cc3)c(=O)n(-c3ccc(OC)cc3)c2n1	HEK293 cAMP cs 32µM, TSHR ag inconclusive
CN1CCN(CCc2nc3cc(NC(=O)COc4ccccc4)ccc3n2C)CC1	none
O=C(CN1CCN(S(=O)(=O)c2ccc(Br)cc2)CC1)Nc1ccccc1F	HEK293 cAMP cs 32µM, TSHR ag inconclusive
O=C(CS(=O)(=O)c1cn(Cc2cccc(F)c2)c2ccccc12)N1CCOCC1	none
O=C(O)c1cc(-c2ccccc2)c(N2CCOCC2)s1	none
CCn1cc(SCC(=O)Nc2cc(C)on2)c2ccccc21	none
C=CCOC(=O)C(C(C)=O)C(NC(=O)OC)c1cccs1 (stereo unspecified)	none
O=C(c1ccco1)N1CCC(c2nc(-c3ccc(F)cc3)no2)CC1	HEK293 cAMP cs 20µM, TSHR ag inconclusive
COC(=O)c1c(NC(=O)c2ccco2)sc(C)c1C	none (no result: TSHR ag)
CC(C)=CCC/C(C)=C/CO/N=C1/[C@H]2O[C@@H]2[C@@H](O)[C@H]2[C@H]1CCn1c(=O)n(Cc3cc4c(cc3Cl)OCO4)c(=O)n12	none
COc1ccc(C(=O)N2CCC[C@@]3(CCN(Cc4ccccc4OC)C3)C2)cc1	HEK293 cAMP cs 16µM, TSHR ag inconclusive
COc1ccc(-c2cc(C(F)(F)F)nc(SCC(N)=O)n2)cc1	none
O=C(O)C1=C/C(=C(/c2ccccc2)c2cc(C(=O)O)c(O)c3ccccc23)c2ccccc2C1=O	none
Oc1cc2c(cc1O)[C@H](c1ccccc1)CNCC2	none
C=CCOC(=O)C(C(C)=O)C(NC(=O)OC)c1ccc(F)cc1 (stereo unspecified)	none
O[C@@H]([C@H](O)[C@@H](O)CBr)[C@@H](O)CBr	none
Cn1c(SCC(=O)Nc2nccs2)nnc1-c1ccncc1	none
COc1ccc(-c2ccc3c(n2)CCCN3C[C@H](O)CN2CCCc3nc(C)c(C)cc32)cc1	none
O=C(CSc1nc2ccccc2c(=O)n1-c1ccc(Cl)cc1)c1ccco1	HEK293 cAMP cs 25µM, TSHR ag inconclusive
Cc1cccc(-n2nnnc2SC(C)C(=O)NCCC2=CCCCC2)c1 (stereo unspecified)	HEK293 cAMP cs 13µM, TSHR ag inconclusive
Clc1ccccc1-c1ccc2ncnc(NCCN3CCOCC3)c2c1	none
COC(=O)[C@@H]1O[C@@H](c2c(OC)c(OC)c(C)c(OC)c2OC)[C@H](C)[C@@H](O)[C@@H]1C	none
COc1cc(C(=O)Oc2ccccc2N)cc(OC)c1OC	TSHR ag 3.2µM
CCn1c(NC(=O)c2cccs2)nc2ccccc21	HEK293 cAMP cs 16µM, TSHR ag inconclusive
